High-throughput results: PubChem BioAssay, The Scripps Research Institute Molecular Screening Center
FBW7 act: human FBW7 E3 ligase activation, primary screen; normalized activity (activation), % at 26.1 µM; actives 0.13% (n = 650,000); AlphaScreen FBW7–phospho-cyclin E peptide binding, activator screen; AID 1259310; in the data active = normalized activity above about 1.9%;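 also: purified mutant Fbw7 with reduced substrate affinity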
GPR151 ag: human GPR151 activation; PathHunter beta-arrestin GPR151 cells, luminescence; activation, % at 11.2 µM; actives 1% (n = 650,000); in the data active = activation above about 4.9%;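 also: 0% = median of compound wells and 100% = cells with positive control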
MITF primary: blocks human microphthalmia-associated transcription factor | actives 0.91% (n = 650,000) | inhibition, % at 2.6 µM | AlphaScreen MITF homodimerization, bead proximity signal; in the data active = inhibition above about 50%;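 also: 0% = vehicle wells with protein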
Target sequence (O75030 whole entry, looked up): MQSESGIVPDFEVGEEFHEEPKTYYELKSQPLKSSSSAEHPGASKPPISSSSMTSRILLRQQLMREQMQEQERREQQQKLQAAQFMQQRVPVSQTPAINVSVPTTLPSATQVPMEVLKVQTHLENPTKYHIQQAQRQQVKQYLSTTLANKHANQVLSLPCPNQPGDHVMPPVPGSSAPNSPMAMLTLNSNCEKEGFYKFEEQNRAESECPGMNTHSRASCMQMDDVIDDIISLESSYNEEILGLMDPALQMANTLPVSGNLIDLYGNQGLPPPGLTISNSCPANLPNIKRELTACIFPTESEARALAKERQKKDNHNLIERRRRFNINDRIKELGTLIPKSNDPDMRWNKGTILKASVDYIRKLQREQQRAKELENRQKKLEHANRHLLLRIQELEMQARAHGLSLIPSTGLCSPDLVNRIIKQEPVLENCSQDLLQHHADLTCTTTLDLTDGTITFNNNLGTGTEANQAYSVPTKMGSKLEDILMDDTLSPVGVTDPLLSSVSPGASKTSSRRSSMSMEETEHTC
TEAD-YAP inh: TEAD-YAP interaction inhibition; HEK-TIYL cells, TEAD-Gal4/YAP UAS-luciferase luminescence; inhibition, % at 9.12 µM; actives 1.4% (n = 640,000); AID 1259422; in the data active = inhibition above about 32%;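 also: 0% = median of test compound wells and 100% = reference inhibitor wells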
* marks the source's active call; other numbers are inactive results. Only some compounds are listed: those with a hit (about 3.5% of all), similar ones and a draw of the others.

SMILES | FBW7 act | GPR151 ag | MITF primary | TEAD-YAP inh
Cc1ccc(Nc2nc(NCc3ccccc3)c3ccccc3n2)cc1 | -0.1 | 0.2 | 4.5 | 36.1*
O=S(=O)(NCc1ccco1)c1ccc(Oc2ccc(S(=O)(=O)NCc3ccco3)cc2)cc1 | -0.3 | 0.6 | 3.4 | 48.0*
COc1ccc(CNC(=O)CCSC)cc1OC | 0.1 | -0.7 | -4.8 | 1.5
O=C(NCCO)c1cccc(-n2ncc3cc(Nc4ccccc4Cl)ccc32)c1 | -0.1 | 0.3 | 6.8 | 1.5
CCOC(=O)N1CCN(c2c(NCCCN(CC)c3cccc(C)c3)c(=O)c2=O)CC1 | -0.1 | 0.6 | 68.4* | 5.7
COc1ccc(NC(=O)CNC(=O)c2nn(-c3ccc(OC)c(OC)c3)c(=O)c3ccccc23)cc1OC | 0.3 | -0.9 | 3.5 | 33.7*
COc1ccccc1/C=C(\NC(=O)c1ccc(OC)c(OC)c1)C(=O)Nc1cccc(C(F)(F)F)c1 | 0.2 | 1.5 | 7.7 | -6.0
Cc1nn(-c2ccccc2)c(-n2cccc2)c1C(=O)NCCCN1CCOCC1 | 0.1 | -1.2 | -11.8 | -14.8
CC(=O)CCc1ccc(OCCN2CCN(C)CC2)cc1 | 0.0 | 0.5 | 0.5 | -8.2
COc1cc(C(=O)N/N=C(\C)c2ccco2)cc(OC)c1OC | 0.8 | -0.4 | 12.9 | 52.5*
Cc1ccc2nc(-c3ccc(NC(=O)CCOc4ccccc4)cc3)sc2c1 | 0.0 | 0.5 | 1.3 | 9.5
OCCC1CCCCN1c1ccnc2c(-c3ccc4c(c3)OCO4)cnn12 (configuration not stated) | -0.2 | -0.3 | 4.5 | 42.6*
CC(C)n1cnc2c(NCCc3ccc(O)cc3)nc(-c3ccc(C(N)=O)cc3)nc21 | 0.1 | -0.9 | 14.9 | 51.8*
O=C(N/N=C/c1cc([N+](=O)[O-])ccc1Cl)c1cccnc1 | -0.1 | 0.4 | -2.9 | -5.8
CCOc1ccc(NC(=O)CC2Sc3ccccc3NC2=O)c([N+](=O)[O-])c1 (configuration not stated) | 0.0 | -1.1 | -11.4 | 52.4*
CCCCN1C=CC(=C2C(=O)c3ccccc3C2=O)C=C1 | 0.7 | -8.1 | 18.4 | 96.1*
CN1CCN(c2ccc(CNS(=O)(=O)Cc3cccc(C(F)(F)F)c3)cc2)CC1 | -0.2 | 0.1 | 4.5 | 38.2*
Cc1noc(C)c1CC(=O)N1CCOc2ccc(C(O)c3ccccn3)cc2C1 (configuration not stated) | 0.0 | 0.0 | 7.7 | -3.9
OCc1ccc(-c2cnn3c(NCc4ccc(F)cc4)ccnc23)cc1 | 0.0 | -1.2 | -15.3 | -21.8
CC(O)CC(=O)NNC(=S)Nc1ccc(Cl)c(Cl)c1 (configuration not stated) | 0.0 | 0.0 | -0.6 | 2.7
COc1ccc(O)c(/C=N\NC(=O)c2n[nH]c([N+](=O)[O-])n2)c1 | -0.9 | -1.4 | 52.6* | 4.2
CC1(C)C(=O)OC(c2ccc(Cl)cc2Cl)C2(CCCCC2)C1=O (configuration not stated) | -0.1 | -0.8 | 10.7 | 3.4
COc1cc(/C=N/NC(=O)C2CC2c2ccccc2)ccc1OC(C)=O (configuration not stated) | 0.1 | 2.0 | -7.4 | -9.5
O=C(O)C1CCCCC1C(=O)Nc1ccc(Oc2cccc3ccccc23)cc1 (configuration not stated) | -0.1 | -0.2 | 6.4 | 71.5*
Cc1cccc(Oc2ccc(N3C(=O)c4ccc(Br)cc4C3=O)cc2)c1 | 0.0 | -0.9 | 10.5 | 15.0
SMILES | FBW7 act | GPR151 ag | MITF primary | TEAD-YAP inh
COc1ccccc1NS(=O)(=O)c1ccc(C)cc1 | 0.0 | -1.6 | 5.7 | 3.2
COc1cc(NC(=O)c2cncc(-c3cccc(C(C)=O)c3)c2)cc(OC)c1OC | 0.0 | -0.6 | 1.0 | 59.3*
Cc1cc(C)nc(N/N=C/c2sc(N3CCOCC3)nc2-c2ccccc2)n1 | -0.2 | 1.8 | 5.1 | 45.8*
COc1ccc2ccccc2c1CN1CCN(C)C(CCO)C1 (configuration not stated) | 0.0 | 0.5 | -0.6 | -0.6
O=C(CSc1cn(CC(=O)N2CCCCC2)c2ccccc12)N1CCCCCC1 | -0.2 | -2.0 | 1.8 | -25.4
CCOc1ccc(C(C)NC(=O)c2ccccc2Cl)cc1 (configuration not stated) | 0.0 | 2.6 | 15.8 | 16.9
COC(=O)c1ccc(Cl)cc1NC(=O)c1cc(OC)ccc1Br | 0.0 | -1.1 | -2.9 | 36.7*
CCOC(=O)c1[nH]c(C)c(C(=O)Nc2ccc(C)cc2C)c1C | 0.1 | -0.4 | 9.7 | 51.4*
CCn1cc(/C=C/[N+](=O)[O-])c2ccccc21 | -0.3 | -0.9 | 8.0 | -3.2
O=C(Nc1cc([N+](=O)[O-])ccc1F)c1cccc(F)c1 | -0.1 | 2.1 | 11.8 | 34.4*
Cc1cccc(OCC(=O)Nc2nccs2)c1C | -0.1 | -4.6 | 7.2 | 32.0*
CCC(=O)Nc1cc(C2CC2)nn1-c1nc(-c2ccccc2)cc(=O)[nH]1 | 2.2* | -1.3 | -1.9 | 15.3
COCCNc1ccnc2c(-c3ccc(CCC(=O)O)cc3)cnn12 | -0.5 | -3.0 | 14.6 | 50.5*
CC(=O)NC(c1ccco1)c1ccc2cccnc2c1O (configuration not stated) | -1.8 | 0.1 | 77.3* | 44.3*
O=C(O)/C=C\C(=O)Nc1ccc(Cl)c([N+](=O)[O-])c1 | 0.2 | -1.1 | 18.7 | 3.0
Cc1c(C(=O)O)ccc2c1N[C@@H](c1cccc(Cl)c1)[C@H]1CC=C[C@@H]21 | -0.6 | -0.2 | 76.5* | -0.5
CCOc1ccc(NC(=O)C(CC(=O)O)C2CCCO2)cc1 (configuration not stated) | -0.1 | -0.3 | -13.4 | -5.4
CN(C)CCNC(=O)Nc1ccccc1 | 0.4 | 1.1 | -12.5 | -3.8
COc1cc(/C=C/[N+](=O)[O-])ccc1OCc1cccc(C(=O)O)c1 | -0.5 | 1.7 | 56.3* | 77.2*
O=C(c1ccccc1F)N1CCN(Cc2c[nH]c3ccccc23)CC1 | 0.0 | -1.0 | 35.4 | 16.2
O=C(COc1ccc(C(=O)c2ccccc2)cc1)Nc1nc2ccccc2[nH]1 | -0.1 | 3.2 | -10.6 | 7.2
COCCNC(=O)c1ccc2c(c1)N=C(C)c1cc(Cl)ccc1S2 | 0.0 | 2.4 | 5.5 | 57.4*
CCn1c2ccc(C(C)=O)cc2c2cc(C(C)=O)ccc21 | 0.0 | -0.3 | 10.9 | -1.3
